Data on 24 molecules can be found in PubChem BioAssay (EPA / NIEHS).

Several values for one entry are separate records, joined by “and”; a condition that tells them apart may be missing. Identical values can stand only once. The source holds several records for some structures; these can differ, active in one and inactive in another. Activity calls are given as the source filed them. How the source made its calls: active means hit-call score of the fitted dose curve at least 0.9, where 1 is the maximum; inactive means score below 0.9.

Sequence of Cellular tumor antigen p53 (Homo sapiens) (P04637 whole entry, looked up): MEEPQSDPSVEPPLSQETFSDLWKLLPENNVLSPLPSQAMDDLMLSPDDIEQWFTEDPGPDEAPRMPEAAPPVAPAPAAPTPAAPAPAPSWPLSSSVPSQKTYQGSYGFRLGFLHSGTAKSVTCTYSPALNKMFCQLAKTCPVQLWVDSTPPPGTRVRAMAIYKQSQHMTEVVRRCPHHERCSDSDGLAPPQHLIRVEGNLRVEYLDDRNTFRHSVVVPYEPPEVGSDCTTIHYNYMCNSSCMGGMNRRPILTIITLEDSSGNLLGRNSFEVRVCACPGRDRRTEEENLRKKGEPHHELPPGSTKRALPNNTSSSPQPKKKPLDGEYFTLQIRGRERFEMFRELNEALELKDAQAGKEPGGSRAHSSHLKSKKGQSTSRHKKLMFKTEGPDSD

The target in the first experiment is Cellular tumor antigen p53 (Homo sapiens) (UniProt P04637). Put plainly: ATG_p53_CIS: Attagene CIS-FACTORIAL HepG2 Assay for human p53 Transcription Factor (AID 2282994). The following applies: HepG2 p53 cis-element reporter, Attagene mRNA; actives raise or lower the signal. The method, boiled down:
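HepG2, transient MRTU transfection (cis promoter elements, endogenous TFs); 24 h dosing; RNA isolation, RT-PCR, 6-FAM primer extension, HpaI digest, CE fluorescence; bidirectional fit vs DMSO.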
Turning to `CC(=N[Si](C)(C)C)O[Si](C)(C)C`, the outcome was inactive.
On the same count and under the same terms, in the case of `C/C=C(\C)C(=O)OC/C=C(\C)CCC=C(C)C` it was “inactive”; in that of `Nc1ccc(N)c([N+](=O)[O-])c1`, “inactive”.
Same read-out and setting: the same measure for `COc1ccc(OC)cc1`: “inactive”; for `CC(C)COC(=O)c1ccccc1O`: “inactive”.
As for `c1coc(CNc2ncnc3nc[nH]c23)c1`, the molecule was called inactive.
As usually defined, the AC50 is the concentration at which the activity in the assay is half-maximal. Consider `O=C(OCc1ccccc1)c1ccccc1O`, for which the AC50 is 145 µM (active).
As for `CC1=CC(O)CC(C)(C)C1` (centres undefined), the result was inactive.
For the molecule `N=C1N=C(N)c2ccccc21`, the outcome was inactive.
On the same count and under the same terms, the same measure for `[Cu+]`: “inactive”; for `C1=COCCC1`: “inactive”.
On the same count and under the same terms, in the case of `NC(N)=NC(N)=NCCc1ccccc1` it was “inactive”; in that of `CC(C)(C)c1cc(CCC(=O)OCCSCCOC(=O)CCc2cc(C(C)(C)C)c(O)c(C(C)(C)C)c2)cc(C(C)(C)C)c1O`, “inactive”.
The same measure, in the same setting: the same measure for `CC/C=C\CCOC(=O)C(C)C`: “inactive”.
On to `CC1COC(=O)O1` (centres undefined), for which the call was inactive.
Still for that read-out and setting: the same measure for `CC/C=C\C#N`: “inactive”; for `CCCCCCC(C)O` (centres undefined): “inactive”.
Same read-out and setting: the same measure for `CC(C)(C)c1cccc(O)c1`: “inactive”; for `CC(C)(O)C(=O)c1ccc(OCCO)cc1`: “inactive”; for `CCCCCCCCCCCCN1CCOCC1`: “inactive”.
Turning to `O=C(c1ccc(OCCN2CCCCC2)cc1)c1c(-c2ccc(O)cc2)sc2cc(O)ccc12`, the AC50 was 9.07 µM (active) and 14.9 µM (active) and 15.1 µM (active); the result was inactive.
As to `CC/C(=C(\c1ccccc1)c1ccc(OCCN(C)C)cc1)c1ccccc1`, the result was inactive.
Still for that read-out and setting: the same measure for `NC(N)=S`: “inactive”.

Read-out in another experiment: not listed separately
Put plainly: BSK_3C_TissueFactor: BioMAP Diversity Plus: 3C Assay for Tissue Factor Biomarker Activity (AID 2282997). The following applies: BioMAP 3C HUVEC, tissue factor biomarker readout; actives raise or lower the signal. In short, it runs like this:
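Values derive from bidirectional curve fitting against DMSO of Tissue Factor ELISA signals, taken 24 h after dosing primary human umbilical vein endothelial cells.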
Take `Nc1ccc(N)c([N+](=O)[O-])c1`: the result was inactive.
As for `CC(=O)c1ccc(C)cc1`, the outcome was inactive.
Same read-out and setting: in the case of `CC(C)(C)c1cccc(O)c1` it was “inactive”.
With `O=C(c1ccc(OCCN2CCCCC2)cc1)c1c(-c2ccc(O)cc2)sc2cc(O)ccc12`, the AC50 was 34.6 µM (active).
Still for that read-out and setting: the same measure for `CC/C(=C(\c1ccccc1)c1ccc(OCCN(C)C)cc1)c1ccccc1`: 11.2 µM (active) and 11.1 µM (active).

Read-out in another experiment: not listed separately
Put plainly: BSK_3C_uPAR: BioMAP Diversity Plus: 3C Assay for Urokinase-type plasminogen activator receptor (uPAR) Biomarker Activity (AID 2282998). The following applies: BioMAP 3C HUVEC, uPAR biomarker ELISA; actives raise or lower the signal. The method, boiled down: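 Dose primary human umbilical vein endothelial cells, incubate 24 h, measure cell-surface uPAR by ELISA, then fit the signal in both directions against the DMSO negative control.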
On the technique in general: ELISA stands for enzyme-linked immunosorbent assay.
`Nc1ccc(N)c([N+](=O)[O-])c1`: the result was inactive.
For `CC(=O)c1ccc(C)cc1`, the outcome was inactive.
`CC(C)(C)c1cccc(O)c1`: the concentration at half-maximal activity (AC50) is 16 nM (active).
Still for that read-out and setting: the same measure for `O=C(c1ccc(OCCN2CCCCC2)cc1)c1c(-c2ccc(O)cc2)sc2cc(O)ccc12`: 22300 nM (active).
The same measure, in the same setting: the same measure for `CC/C(=C(\c1ccccc1)c1ccc(OCCN(C)C)cc1)c1ccccc1`: 5.43 µM (active) and 5.65 µM (active).

Read-out in another experiment: not listed separately
Put plainly: BSK_3C_VCAM1: BioMAP Diversity Plus: 3C Assay for Vascular cell adhesion molecule 1 (VCAM1) Biomarker Activity (AID 2282999). The following applies: BioMAP 3C HUVEC, VCAM1 ELISA, cytokine-stimulated; actives raise or lower the signal. The method, boiled down: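 Human umbilical vein endothelial cells (3C system), biomarker read by ELISA 24 h after dosing; bidirectional fit against DMSO baseline. Cytotoxicity tracked by SRB total-protein staining in parallel cultures at biomarker time.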
As to `Nc1ccc(N)c([N+](=O)[O-])c1`, the outcome was inactive.
For `CC(=O)c1ccc(C)cc1`, the outcome was inactive.
`CC(C)(C)c1cccc(O)c1`: the outcome was inactive.
As for `O=C(c1ccc(OCCN2CCCCC2)cc1)c1c(-c2ccc(O)cc2)sc2cc(O)ccc12`, the concentration at half-maximal activity (AC50) is 35.4 µM (active).
Still for that read-out and setting: the same measure for `CC/C(=C(\c1ccccc1)c1ccc(OCCN(C)C)cc1)c1ccccc1`: 9.97 µM (active) and 9.7 µM (active).
